Inconclusive results are not listed. Calls of active or inactive are those of the source. The call rests on the fitted dose curve; in most records, active means well fitted curve in the direction sought with a large enough effect in the repeat runs; inconclusive means weak or mixed curves; inactive means no such curve, though single readings can be large; an effect the other way counts as inactive or inconclusive.
Assays:
[1] = qHTS RealTime-Glo MT Cell Viability Assay in HEK293 cells - 0 hour (AID 1224880); further: top concentration of the series differs between compounds; nearly all actives have a fitted effect of over 45% in size
Summary of the method: (§1)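 Real-time viability in HEK293: signal arises when living cells convert a prosubstrate for NanoLuc in the medium, so luminescence tracks viable cell number. Compound (23 nL, DMSO) added 5 h post-seeding; kinetic reads at 0–40 h, 37 C.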

[2] = A CellTox Green Cytotoxicity Assay to monitor cytotoxicity in HEK293 cells - 32 hour (AID 1224881); further: nearly all actives have a fitted effect of over 40% in size
Summary of the method: (§2)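 Cells (HEK293, 600/well) and dye reagent are dispensed together. After 5 h at 37 C, 23 nL compound is pinned in. Plates stay at 37 C for 40 h with fluorescence read at 0h, 8h, 16h, 24h, 32h and 40h.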

[3] = A CellTox Green Cytotoxicity Assay to monitor cytotoxicity in HepG2 cells - 32 hour (AID 1224883); further: nearly all actives have a fitted effect of over 50% in size; further: potency means the concentration at half of the fitted maximal effect
Summary of the method: (§3)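 Cells and non-lytic dye reagent are dispensed together (600 HepG2 cells/well) and incubated 5 h before DMSO compound transfer. Kinetic fluorescence is then recorded in the same wells during 40 h at 37 C.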

[4] = A CellTox Green Cytotoxicity Assay to monitor cytotoxicity in HEK293 cells - 8 hour (AID 1224884); further: nearly all actives have a fitted effect of over 35% in size
Summary of the method: as §2

[5] = qHTS RealTime-Glo MT Cell Viability Assay in HepG2 cells - 16 hour (AID 1224885); further: nearly all actives have a fitted effect of over 50% in size
Summary of the method: (§4)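 Tox21 10K library screened in qHTS format on HepG2 cells carrying RealTime-Glo reagents. Compounds were added after a 5 h preincubation, and the luminescent signal from continuous culture was measured repeatedly during 40 h treatment.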

[6] = qHTS RealTime-Glo MT Cell Viability Assay in HEK293 cells - 24 hour (AID 1224886); further: nearly all actives have a fitted effect of over 50% in size; further: potency means the concentration at half of the fitted maximal effect
Summary of the method: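 Luminescence generated by NanoLuc from substrate produced by living HEK293 cells served as the viability signal. Each value reflects the reading at its stated time point during continuous 40 h compound exposure at 37 C.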

[7] = qHTS RealTime-Glo MT Cell Viability Assay in HEK293 cells - 8 hour (AID 1224887); further: nearly all actives have a fitted effect of over 50% in size; further: potency means the concentration at half of the fitted maximal effect
Summary of the method: as §1

[8] = A CellTox Green Cytotoxicity Assay to monitor cytotoxicity in HEK293 cells - 16 hour (AID 1224888); further: nearly all actives have a fitted effect of over 35% in size
Summary of the method: as §2

[9] = qHTS RealTime-Glo MT Cell Viability Assay in HepG2 cells - 0 hour (AID 1224889); further: nearly all actives have a fitted effect of over 50% in size
Summary of the method: as §4

[10] = A CellTox Green Cytotoxicity Assay to monitor cytotoxicity in HepG2 cells - 0 hour (AID 1224882); further: nearly all actives have a fitted effect of over 35% in size
Summary of the method: as §3

Measured: Potency

CCCN(CCC)C(=O)C(CCC(=O)O)NC(=O)c1ccccc1 (stereo not drawn)
not listed: [10]
inactive: all other assays above

CCC(=O)c1ccc2c(c1)N(CCCN(C)C)c1ccccc1S2
inactive: [1] | [2] | [4] | [8]
active: [6] 10.7 µM | [7] 9.52 µM

O=C(Cl)c1cccc([N+](=O)[O-])c1
not listed: [10]
inactive: all other assays above

Oc1ccccc1C=NCc1ccccc1
not listed: [10]
inactive: all other assays above

CCOC(=O)c1ccccc1O
not listed: [10]
inactive: all other assays above

CCOC(=O)c1cc(=O)c2c(OCC(COc3cccc4oc(C(=O)OCC)cc(=O)c34)OC(=O)[C@@H](N)CCCCN)cccc2o1
not listed: [10]
inactive: all other assays above

O=C(CCCl)NCc1ccccc1
not listed: [2] | [9]
inactive: all other assays above

C=CCc1cc(OC)c(O)c(C(=O)NCCO)c1
not listed: [10]
inactive: all other assays above

CCCCCOc1ccc(C2SC(=O)NC2=O)cc1OCC (stereo not drawn)
inactive: [1] | [2] | [4] | [7] | [8] | [9]

CCCCCCn1c(=O)c2c(ncn2C)n(C)c1=O
not listed: [5] | [10]
inactive: all other assays above

CCOC(=O)C(Br)c1ccccc1 (stereo not drawn)
not listed: [10]
inactive: all other assays above

CCCCc1ccc2nc(NC(=O)OC)[nH]c2c1
not listed: [5] | [6] | [10]
inactive: all other assays above

CN1CCN(C2=Nc3cc(F)ccc3Cc3ccccc32)CC1
not listed: [5] | [10]
inactive: all other assays above

CN1C(=O)CC(c2ccccc2)C1=O (stereo not drawn)
not listed: [2] | [9]
inactive: all other assays above

FC(F)(F)C(F)(F)C(F)(F)C(F)(F)C(F)(F)C(F)(F)C(F)(F)C(F)(F)Br
not listed: [9] | [10]
inactive: all other assays above

C=Cc1ccccc1
not listed: [10]
inactive: all other assays above

CN(CC1(C)CCCO1)S(=O)(=O)c1ccc(Cl)c(S(N)(=O)=O)c1 (stereo not drawn)
not listed: [2]
inactive: all other assays above

CCCCNC(=S)NCCCC
not listed: [2]
inactive: all other assays above

CCOC(=O)NCCC[Si](OCC)(OCC)OCC
not listed: [6] | [9] | [10]
inactive: all other assays above

Cc1cc(NS(=O)(=O)c2ccc(N)cc2)nc(C)n1
not listed: [3] | [10]
inactive: all other assays above

c1ccc(CN(CC2=NCCN2)c2ccccc2)cc1
not listed: [9] | [10]
inactive: all other assays above

Cn1cnc2c(F)c(Nc3ccc(Br)cc3Cl)c(C(=O)NOCCO)cc21
active: [3] 0.0379 µM
not listed: [10]
inactive: all other assays above

CC(C)NC[C@@H](O)COc1cccc2ccccc12
not listed: [5] | [10]
inactive: all other assays above

CC(C)C1=CC2=CC[C@@H]3[C@](C)(CCC[C@@]3(C)C(=O)O)[C@H]2CC1
not listed: [10]
inactive: all other assays above

ClC(Cl)Cl
not listed: [6] | [10]
inactive: all other assays above

O=C1CCCc2ccccc21
not listed: [10]
inactive: all other assays above

CCCCCCCCCC#N
not listed: [2] | [9]
inactive: all other assays above

Source: PubChem BioAssay (Tox21)
